These results are taken from PubChem BioAssay (EPA / NIEHS).

Experiment [1] has as its target Bile acid receptor (Homo sapiens) (UniProt Q96RI1). As to the kind of experiment: NVS_NR_hFXR_Agonist: NovaScreen (NVS) Nuclear Receptor Binding Assay for human Farnesoid X Receptor Agonism (FXR) (AID 2283347). In outline:
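Agonist-mode FXR assay read by time-resolved FRET 1 h after compound addition, using isolated human receptor protein without cells. Duplicate 25 uM single-point primary screen, concentration series for confirmed actives; DMSO as baseline.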

Experiment [2] addresses Estrogen receptor (Homo sapiens) (UniProt P03372). The experiment can be described thus: NVS_NR_hER: NovaScreen (NVS) Nuclear Receptor Binding Assay for human Estrogen Receptor (ER) (AID 2283348). In a few lines: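 Radiodetection of ligand displacement in a lysate-based, cell-free format using MCF7 extracts, read at 18 hours. Duplicate 25 uM primary testing, then concentration series for actives.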

Experiment [3] has the same target. The experiment can be described thus: OT_ER_ERaERa_0480: Odyssey Thera (OT) 8-hour HEK293T Protein-Complementation Assay for Estrogen Receptor-alpha/-alpha Homodimer (AID 2283351).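 Also: rise in fluorescence from reassembled reporter fragments on ERα LBD homodimer in nucleus or whole cell.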 In outline:
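Measures ERα LBD (aa 310-547) homodimer complementation in stably transfected HEK293T at 8 h post-dose, with fluorescence intensity quantified on a laser scanning cytometer relative to DMSO controls.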

In experiment [4] the target is Androgen Receptor/SRC-1 Co-activator, AR (gene 367) (UniProt P10275). The experiment can be described thus: OT_AR_ARSRC1_0960: Odyssey Thera (OT) 16-hour HEK293T Protein-Complementation Assay for Androgen Receptor/SRC-1 Co-activator (AID 2283353).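 Also: actives raise the signal above DMSO so potency reflects increased AR and SRC-1 complex.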 In a few lines: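 Sixteen-hour cell assay: Venus halves fused to AR and SRC-1 in HEK293T report binding. Images at 488/635 nm give an N/C ratio in the 488 nm channel over ≥400 cells, analysed as signal increase over DMSO.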
Androgen Receptor/SRC-1 Co-activator, AR (gene 367), sequence (P10275 whole entry, looked up, the tested form may be a part): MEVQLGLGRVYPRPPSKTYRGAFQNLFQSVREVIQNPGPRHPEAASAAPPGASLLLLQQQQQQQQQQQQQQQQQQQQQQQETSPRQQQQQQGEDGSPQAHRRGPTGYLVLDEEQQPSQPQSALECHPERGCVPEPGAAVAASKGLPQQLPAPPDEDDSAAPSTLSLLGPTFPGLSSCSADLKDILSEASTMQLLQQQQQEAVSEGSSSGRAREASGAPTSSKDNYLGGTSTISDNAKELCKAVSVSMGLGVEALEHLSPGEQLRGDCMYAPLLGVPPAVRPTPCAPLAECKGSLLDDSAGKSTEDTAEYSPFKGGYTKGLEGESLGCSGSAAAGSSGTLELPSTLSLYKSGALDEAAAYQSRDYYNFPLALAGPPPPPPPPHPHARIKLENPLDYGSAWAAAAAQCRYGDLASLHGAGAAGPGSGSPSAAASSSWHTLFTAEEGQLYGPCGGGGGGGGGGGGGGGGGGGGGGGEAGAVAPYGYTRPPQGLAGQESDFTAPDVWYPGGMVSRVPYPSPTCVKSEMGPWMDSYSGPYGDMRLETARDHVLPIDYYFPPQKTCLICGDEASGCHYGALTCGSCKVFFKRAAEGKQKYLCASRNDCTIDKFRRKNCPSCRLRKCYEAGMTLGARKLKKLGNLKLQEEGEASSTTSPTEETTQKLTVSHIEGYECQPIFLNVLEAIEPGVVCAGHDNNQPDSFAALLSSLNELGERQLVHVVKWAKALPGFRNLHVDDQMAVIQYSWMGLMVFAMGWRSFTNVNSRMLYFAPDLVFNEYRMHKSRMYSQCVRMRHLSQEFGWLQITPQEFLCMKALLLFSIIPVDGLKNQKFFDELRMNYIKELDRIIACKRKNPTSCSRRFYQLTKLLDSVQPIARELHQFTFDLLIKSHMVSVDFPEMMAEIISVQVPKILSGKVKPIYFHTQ

For experiment [5] the target is unchanged. As to the kind of experiment: OT_AR_ARSRC1_0480: Odyssey Thera (OT) 8-hour HEK293T Protein-Complementation Assay for Androgen Receptor/SRC-1 Co-activator (AID 2283354).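 Also: hits raise the complementation signal above DMSO so AC50 marks enhancers.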 In outline:
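After 8 h dosing, stably expressing HEK293T cells with split-Venus AR/SRC-1 fusions were imaged (488, 635nm). The 488nm N/C ratio per image gave the endpoint, analysed in the positive direction against DMSO.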

In experiment [6] the target is Retinoic acid receptor alpha (Homo sapiens) (UniProt P10276). The experiment can be described thus: NVS_NR_hRAR_Antagonist: NovaScreen (NVS) Nuclear Receptor Binding Assay for human Retinoic Acid Alpha Receptor Antagonism (RAR) (AID 2283358). In a few lines:
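Chemicals were first tested in duplicate at 25 uM, then actives in concentration series, in a cell-free TR-FRET antagonist binding format. Measurements were taken 2 hours after dosing and loss of signal was evaluated against DMSO controls.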

The target of a further experiment is PGR (gene 5241) (UniProt P06401). The experiment can be described thus: NVS_NR_hPR: NovaScreen (NVS) Nuclear Receptor Binding Assay for human Progestron Receptor (PR) (AID 2283360).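 Also: active means loss of bound radioligand signal versus DMSO baseline.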 In a few lines: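 T47D lysate; tritiated or iodinated radioligand; scintillation count at 18 h. DMSO = negative control/baseline. Primary: 25 uM, duplicate. Secondary: concentration series for actives.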
PGR (gene 5241), sequence (P06401 whole entry, looked up): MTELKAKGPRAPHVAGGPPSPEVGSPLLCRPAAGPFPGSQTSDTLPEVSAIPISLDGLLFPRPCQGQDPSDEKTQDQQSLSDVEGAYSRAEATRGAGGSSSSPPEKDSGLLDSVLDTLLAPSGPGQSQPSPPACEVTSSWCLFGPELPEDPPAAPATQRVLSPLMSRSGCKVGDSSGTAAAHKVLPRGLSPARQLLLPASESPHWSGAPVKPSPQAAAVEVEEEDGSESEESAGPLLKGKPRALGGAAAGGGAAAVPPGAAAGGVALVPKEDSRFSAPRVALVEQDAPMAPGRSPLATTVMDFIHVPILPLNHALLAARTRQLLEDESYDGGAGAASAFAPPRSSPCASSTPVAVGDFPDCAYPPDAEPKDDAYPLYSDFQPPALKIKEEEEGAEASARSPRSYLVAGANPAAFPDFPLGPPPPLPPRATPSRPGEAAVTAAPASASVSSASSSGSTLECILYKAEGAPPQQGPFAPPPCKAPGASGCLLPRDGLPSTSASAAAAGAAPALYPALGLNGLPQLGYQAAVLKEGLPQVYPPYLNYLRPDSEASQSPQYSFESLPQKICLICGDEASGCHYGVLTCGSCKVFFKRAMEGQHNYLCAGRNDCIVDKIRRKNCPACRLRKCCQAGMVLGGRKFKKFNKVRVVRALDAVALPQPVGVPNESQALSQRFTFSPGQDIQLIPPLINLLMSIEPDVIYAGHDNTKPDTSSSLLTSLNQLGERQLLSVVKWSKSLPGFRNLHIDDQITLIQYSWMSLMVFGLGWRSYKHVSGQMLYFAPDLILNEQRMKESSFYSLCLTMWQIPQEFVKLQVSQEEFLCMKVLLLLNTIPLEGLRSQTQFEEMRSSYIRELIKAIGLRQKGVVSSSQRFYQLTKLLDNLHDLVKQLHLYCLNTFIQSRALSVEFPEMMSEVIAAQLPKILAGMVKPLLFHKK

Experiment [7] addresses Glucocorticoid receptor (Homo sapiens) (UniProt P04150). The experiment can be described thus: NVS_NR_hGR: NovaScreen (NVS) Nuclear Receptor Binding Assay for human Glucocorticoid Receptor (GR) (AID 2283363).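 As to AC50: activity is loss of specific radioligand binding signal relative to DMSO.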 In outline:
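Single-readout cell-free binding: radioligand plus extracted receptor, 16-hour dosing, filter radiodetection; 25 uM duplicate primary, concentration series secondary.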

Experiment [8] addresses rat Androgen Receptor (AR), Ar (gene 24208) (UniProt P15207). As to the kind of experiment: NVS_NR_rAR: NovaScreen (NVS) Nuclear Receptor Binding Assay for rat Androgen Receptor (AR) (AID 2283366). In outline:
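Actives from a duplicate single-concentration (25 uM) primary run went on to concentration series. Displacement of radioligand was counted by filtration and scintillation, 18 h post-dose, using prostate extracts from testosterone-pretreated rats, with DMSO as baseline.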

Experiment [9] deals with Bile acid receptor (Homo sapiens) (UniProt Q96RI1). The experiment can be described thus: NVS_NR_hFXR_Antagonist: NovaScreen (NVS) Nuclear Receptor Binding Assay for human Farnesoid X Receptor Antagonism (FXR) (AID 2283350). In a few lines: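 Antagonist-format time-resolved FRET binding assay with extracted human receptor protein, read 1 hour after compound addition. Compounds first screened at 25 uM in duplicate, then actives tested in concentration series, with loss of signal relative to DMSO.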
Bile acid receptor (Homo sapiens), sequence (Q96RI1 whole entry, looked up): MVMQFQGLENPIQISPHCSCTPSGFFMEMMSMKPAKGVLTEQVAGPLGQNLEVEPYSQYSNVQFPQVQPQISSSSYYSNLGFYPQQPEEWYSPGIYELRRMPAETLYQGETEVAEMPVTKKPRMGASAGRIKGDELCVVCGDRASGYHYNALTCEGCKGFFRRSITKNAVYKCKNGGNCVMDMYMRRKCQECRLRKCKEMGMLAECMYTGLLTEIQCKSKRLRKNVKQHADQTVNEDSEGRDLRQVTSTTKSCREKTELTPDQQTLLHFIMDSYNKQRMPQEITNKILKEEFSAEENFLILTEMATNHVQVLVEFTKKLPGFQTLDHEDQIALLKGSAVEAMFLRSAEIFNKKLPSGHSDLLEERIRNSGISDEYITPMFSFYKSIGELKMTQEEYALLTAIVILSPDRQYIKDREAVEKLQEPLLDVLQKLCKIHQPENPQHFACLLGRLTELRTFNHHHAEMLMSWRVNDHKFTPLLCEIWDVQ

Experiment [10] has as its target T1, Estrogen receptor (Homo sapiens) + Estrogen receptor beta (Homo sapiens) (UniProt P03372+Q92731). The experiment can be described thus: OT_ER_ERaERb_0480: Odyssey Thera (OT) 8-hour HEK293T Protein-Complementation Assay for Estrogen Receptor-alpha/-beta Heterodimer (AID 2283352). In a few lines:
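Human HEK293T cells were treated for 8 hours and receptor heterodimerisation was detected through reconstitution of a fluorescent reporter split between ER-alpha and ER-beta ligand-binding domains. Activity was analysed as gain of signal against DMSO.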

Experiment [11] addresses T1, Estrogen receptor (Homo sapiens) + Estrogen receptor beta (Homo sapiens). As to the kind of experiment: OT_ER_ERaERb_1440: Odyssey Thera (OT) 24-hour HEK293T Protein-Complementation Assay for Estrogen Receptor-alpha/-beta Homodimer (AID 2283356).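 Also: heteromer of ER alpha and ER beta binding domains; hits raise reporter fluorescence and both agonists and antagonists give an increase.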 In a few lines: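 24 h exposure; HEK293T PCA cells with ERα/ERβ LBD fragments; signal rise in nuclear or whole-cell fluorescence over vehicle.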

Experiment [12] concerns the target Retinoic acid receptor alpha (Homo sapiens) (UniProt P10276). As to the kind of experiment: NVS_NR_hRARa_Agonist: NovaScreen (NVS) Nuclear Receptor Binding Assay for human Retinoic Acid Alpha Receptor Agonism (RAR) (AID 2283361). In a few lines:
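Compounds screened at 25 uM, duplicate, then in concentration series if active. Detection: TR-FRET gain of signal versus DMSO after 2 h with cell-free extracted RARα.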

In experiment [13] the target is Estrogen receptor beta (Homo sapiens) (UniProt Q92731). As to the kind of experiment: OT_ER_ERbERb_0480: Odyssey Thera (OT) 8-hour HEK293T Protein-Complementation Assay for Estrogen Receptor-beta/-beta Homodimer (AID 2283357).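 Also: active means signal gain over DMSO baseline.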 In outline: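 Fluorescence gain from complemented reporter fragments on ER-beta LBD homodimer in HEK293T was quantified against DMSO controls after 8 h treatment, fixation in 4% formaldehyde and Draq5 staining.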
Estrogen receptor beta (Homo sapiens), sequence (Q92731 whole entry, looked up, the tested form may be a part): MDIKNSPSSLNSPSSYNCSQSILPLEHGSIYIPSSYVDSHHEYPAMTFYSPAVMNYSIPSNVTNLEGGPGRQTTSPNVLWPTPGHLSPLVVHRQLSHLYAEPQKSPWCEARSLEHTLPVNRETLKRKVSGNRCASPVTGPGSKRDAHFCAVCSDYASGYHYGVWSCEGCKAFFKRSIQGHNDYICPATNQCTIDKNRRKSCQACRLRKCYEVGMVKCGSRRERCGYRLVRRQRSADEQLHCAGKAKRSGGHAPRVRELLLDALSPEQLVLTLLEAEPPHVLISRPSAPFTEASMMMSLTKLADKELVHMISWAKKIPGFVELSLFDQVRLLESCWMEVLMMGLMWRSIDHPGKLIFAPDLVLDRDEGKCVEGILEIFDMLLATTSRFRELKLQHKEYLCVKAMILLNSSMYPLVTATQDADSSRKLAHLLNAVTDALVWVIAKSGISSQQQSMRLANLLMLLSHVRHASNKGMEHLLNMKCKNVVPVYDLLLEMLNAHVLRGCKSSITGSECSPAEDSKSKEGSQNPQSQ

Experiment [14] has as its target rat Mineralocorticoid Receptor (MR), Nr3c2 (gene 25672) (UniProt P22199). The experiment can be described thus: NVS_NR_rMR: NovaScreen (NVS) Nuclear Receptor Binding Assay for rat Mineralocorticoid Receptor (MR) (AID 2283355). In a few lines: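 Single-concentration duplicate screen (25 uM) of radioligand binding in adrenalectomized rat brain supernatant; scintillation detection 24 h after dosing. Positive and negative controls ran on each plate, and confirmed actives went to concentration-response.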

Experiment [15] concerns the target human Thyroid Receptor Alpha (TRa), THRA (gene 7067) (UniProt P10827). As to the kind of experiment: NVS_NR_hTRa_Antagonist: NovaScreen (NVS) Nuclear Receptor Binding Assay for human Thyroid Receptor Alpha Antagonism (TRa) (AID 2283362).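 Also: activity is loss of signal relative to DMSO baseline.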 In outline: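 In this biochemical format, receptor protein is dosed with chemical and read after 1 hour via AlphaLISA. Decreases from the DMSO baseline indicate antagonist activity; screening used 25 uM in duplicate before concentration-response confirmation.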

The target in experiment [16] is guinea pig Sigma Receptor, Non-selective Binding, SIGMAR1 (gene 100135589) (UniProt Q60492). As to the kind of experiment: NVS_OR_gSIGMA_NonSelective: NovaScreen (NVS) Nuclear Receptor Binding Assay for guinea pig Sigma Receptor, Non-selective Binding (AID 2283367). In a few lines:
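Test chemicals were screened in duplicate at 25 uM, then in concentration series if active, against radioligand binding to guinea pig brain membranes; filtration and scintillation counting at 1 h measured remaining bound ligand.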

For orientation: AC50 means the concentration giving half of the maximal activity seen.

The structures appear in SMILES notation. Results filed as inconclusive are left out. Calls of active or inactive are those of the source. The calls were made as follows: active = hit-call score of the fitted dose curve at least 0.9, where 1 is the maximum; inconclusive = response in the unintended direction; inactive = score below 0.9.

rat Androgen Receptor (AR), Ar (gene 24208), sequence (P15207 whole entry, looked up): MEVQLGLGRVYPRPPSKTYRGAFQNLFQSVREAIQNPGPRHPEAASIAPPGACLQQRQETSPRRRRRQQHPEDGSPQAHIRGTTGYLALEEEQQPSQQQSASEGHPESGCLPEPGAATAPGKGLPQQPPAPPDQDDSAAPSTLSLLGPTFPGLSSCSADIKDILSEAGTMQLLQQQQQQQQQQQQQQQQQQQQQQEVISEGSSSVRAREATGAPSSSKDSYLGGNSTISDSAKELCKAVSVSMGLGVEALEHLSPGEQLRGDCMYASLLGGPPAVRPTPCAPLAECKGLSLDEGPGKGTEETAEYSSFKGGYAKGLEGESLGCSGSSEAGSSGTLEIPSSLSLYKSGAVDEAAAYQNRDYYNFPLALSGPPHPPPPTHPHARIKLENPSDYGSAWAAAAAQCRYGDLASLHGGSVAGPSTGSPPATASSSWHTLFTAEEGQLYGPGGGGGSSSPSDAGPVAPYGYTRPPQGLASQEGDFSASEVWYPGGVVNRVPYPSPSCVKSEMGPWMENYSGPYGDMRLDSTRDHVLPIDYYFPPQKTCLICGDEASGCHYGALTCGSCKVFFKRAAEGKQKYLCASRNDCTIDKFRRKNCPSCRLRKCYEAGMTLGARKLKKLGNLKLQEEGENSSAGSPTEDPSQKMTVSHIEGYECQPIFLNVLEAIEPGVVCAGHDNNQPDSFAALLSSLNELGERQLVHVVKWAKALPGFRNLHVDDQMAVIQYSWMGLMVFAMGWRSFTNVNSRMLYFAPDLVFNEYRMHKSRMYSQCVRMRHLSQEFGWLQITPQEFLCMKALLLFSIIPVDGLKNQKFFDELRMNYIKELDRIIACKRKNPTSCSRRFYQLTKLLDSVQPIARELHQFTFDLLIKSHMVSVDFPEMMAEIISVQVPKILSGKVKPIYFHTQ
Retinoic acid receptor alpha (Homo sapiens), sequence (P10276 whole entry, looked up): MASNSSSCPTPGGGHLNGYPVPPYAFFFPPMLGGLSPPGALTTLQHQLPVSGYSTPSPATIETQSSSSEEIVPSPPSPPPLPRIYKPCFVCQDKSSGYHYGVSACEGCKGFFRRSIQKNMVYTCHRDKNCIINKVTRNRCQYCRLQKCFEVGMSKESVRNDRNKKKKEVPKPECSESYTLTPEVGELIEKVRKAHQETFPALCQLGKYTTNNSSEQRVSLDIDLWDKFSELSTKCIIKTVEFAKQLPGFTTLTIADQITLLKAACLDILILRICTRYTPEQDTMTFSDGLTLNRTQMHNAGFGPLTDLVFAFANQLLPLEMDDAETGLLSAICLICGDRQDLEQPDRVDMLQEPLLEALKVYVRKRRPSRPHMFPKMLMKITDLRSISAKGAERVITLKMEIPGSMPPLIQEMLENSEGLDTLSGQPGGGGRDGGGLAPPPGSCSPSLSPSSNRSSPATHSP
human Thyroid Receptor Alpha (TRa), THRA (gene 7067), sequence (P10827 whole entry, looked up): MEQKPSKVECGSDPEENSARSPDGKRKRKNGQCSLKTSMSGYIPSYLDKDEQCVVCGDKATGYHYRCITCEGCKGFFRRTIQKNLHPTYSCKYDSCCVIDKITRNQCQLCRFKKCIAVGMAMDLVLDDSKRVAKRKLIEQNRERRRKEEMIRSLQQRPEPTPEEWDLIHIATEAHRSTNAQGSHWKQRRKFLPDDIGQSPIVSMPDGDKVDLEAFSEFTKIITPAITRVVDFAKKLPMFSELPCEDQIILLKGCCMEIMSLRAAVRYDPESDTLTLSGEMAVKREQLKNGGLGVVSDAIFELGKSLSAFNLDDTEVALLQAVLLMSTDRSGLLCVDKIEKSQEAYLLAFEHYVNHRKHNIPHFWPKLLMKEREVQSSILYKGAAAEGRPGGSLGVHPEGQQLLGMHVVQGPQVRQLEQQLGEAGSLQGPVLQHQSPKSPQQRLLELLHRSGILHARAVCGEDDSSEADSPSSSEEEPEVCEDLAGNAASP
guinea pig Sigma Receptor, Non-selective Binding, SIGMAR1 (gene 100135589), sequence (Q60492 whole entry, looked up): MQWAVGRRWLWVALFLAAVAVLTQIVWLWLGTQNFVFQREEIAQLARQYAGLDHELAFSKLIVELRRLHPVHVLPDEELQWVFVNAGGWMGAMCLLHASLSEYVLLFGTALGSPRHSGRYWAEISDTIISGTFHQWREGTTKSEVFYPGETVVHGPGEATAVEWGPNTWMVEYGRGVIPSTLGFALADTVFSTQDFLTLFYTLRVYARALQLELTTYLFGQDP

For `Cc1cc(C)nc(NC(=O)NS(=O)(=O)c2ccccc2C(=O)OC2COC2)n1`, the compound was called inactive in [1].
On to `O=S1OCC2C(CO1)C1(Cl)C(Cl)=C(Cl)C2(Cl)C1(Cl)Cl` (stereo not given), for which the compound was classed as inactive (in [2]; in experiment [3]; in [6]; with PGR (gene 5241); in experiment [8]). In addition, the values for the AC50 in experiment [4], in experiment [5] and in experiment [7] were 34.5 µM (active), 31.8 µM (active) and 2.29 µM (active), respectively.
As to `CCC(C)(C)C(=O)OC1=C(c2ccc(Cl)cc2Cl)C(=O)OC12CCCCC2`, the compound was called inactive in [9], in experiment [10], in experiment [5], in experiment [11] and in experiment [12]. Moreover, the half-maximal activity concentration (AC50) in [4] was 82.4 µM (active).
For the compound `C[C@H]1[C@H](c2ccc(Cl)cc2)SC(=O)N1C(=O)NC1CCCCC1`, the result (in experiment [2]; in experiment [10]; in [5]; in experiment [11]; in [13]; in the experiment with PGR (gene 5241)) was inactive. For the same compound, the AC50 in experiment [4] is 67.7 µM (active).
For the compound `Oc1cc(Cl)ccc1Oc1ccc(Cl)cc1Cl`, the outcome in experiment [1], in [14], in [13] and in experiment [7] was inactive.
`CC1(C)C(C=C(Cl)Cl)C1C(=O)OC(C#N)c1ccc(F)c(Oc2ccccc2)c1` (stereo not given): the compound was classed as inactive in experiment [2], in [10], in experiment [11], in experiment [6] and in experiment [15]. For the same compound, in experiment [7], the half-maximal activity concentration (AC50) was 7.25 µM (active).
Regarding `CCc1ccc(C(=O)NN(C(=O)c2cc(C)cc(C)c2)C(C)(C)C)cc1`, the call in [9], in [3], in experiment [11] and in experiment [13] was inactive.
`COC(=O)c1ccccc1S(=O)(=O)NC(=O)Nc1nc(C)nc(OC)n1`: the compound was called inactive in experiment [9] and in experiment [6].
`CN1CSC(=S)N(C)C1`: the outcome in experiment [2], in experiment [3] and in experiment [13] was inactive. Moreover, the AC50 in experiment [9] is 9.27 µM (active).
For `CCCN(CCC)c1c([N+](=O)[O-])cc(C(F)(F)F)cc1[N+](=O)[O-]`, the result in experiment [2], in experiment [3], in experiment [4], in experiment [5] and in experiment [8] was inactive.
On to `COP(=S)(OC)Oc1ccc([N+](=O)[O-])cc1`, for which the compound was classed as inactive in experiment [9], in experiment [3], in experiment [10], in experiment [11], in experiment [13] and in experiment [15]. The AC50 is 10.3 µM (active) with PGR (gene 5241) and 4.69 µM (active) in experiment [16].
On to `O=C(NC(=O)c1c(F)cccc1F)Nc1ccc(OC(F)(F)C(F)OC(F)(F)F)c(Cl)c1` (stereo not given), for which the result in experiment [2], in [3], in [10], in [11] and in [13] was inactive.
As to `O=[N+]([O-])c1c(Cl)c(Cl)c(Cl)c(Cl)c1Cl`, the compound was classed as inactive in [3], in [10], in [4], in experiment [5], in [11] and in [13]. The outcome in experiment [6], in experiment [15], in experiment [7] and in [8] was inactive.
On to `COC(=O)c1ccccc1CS(=O)(=O)NC(=O)Nc1nc(OC)cc(OC)n1`, for which the call in experiment [1] and in experiment [2] was inactive.
Regarding `CNC(=O)Oc1ccccc1OC(C)C`, the compound was classed as inactive in experiment [3], in experiment [10], in experiment [11] and in experiment [13].
On to `O=C1c2ccccc2C(=O)N1SC(Cl)(Cl)Cl`, for which the outcome in experiment [3], in experiment [10], in [13] and in experiment [6] was inactive.
For the compound `CC(C)N(C(=O)COc1nnc(C(F)(F)F)s1)c1ccc(F)cc1`, the outcome in [3] and in experiment [13] was inactive.
For `O=C(Nc1ccccc1)Nc1cnns1`, the compound was classed as inactive in experiment [3], in experiment [11] and in experiment [13].
Take `Cc1[nH]c(=O)n(C(C)(C)C)c(=O)c1Cl`: the call in [3], in experiment [4] and in experiment [5] was inactive.
`CCOCN(C(=O)CCl)c1c(C)cccc1CC`: the call in experiment [3] and in [11] was inactive.
